Screening data from PubChem BioAssay.
Most compounds without a hit are left out; they make up all but 2.6% or so of the library.
SmPrx2 inh – Schistosoma Mansoni Peroxiredoxins (Prx2) | Schistosoma mansoni peroxiredoxin 2 (Prx2) | S. mansoni Prx2 activity coupled to TGR/GSH (TGR is thioredoxin glutathione reductase), NADPH fluorescence loss, qHTS | Potency, µM | 0.07% of 65,000 active
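Enzyme mix: 100 uM NADPH, 25 nM TGR, 700 uM GSH, 50 nM Prx2 in 100 mM phosphate pH 7.4, 10 mM EDTA, 0.01% Tween-20. 15 min RT with compound; NADPH/GSH added, H2O2 starts reaction; NADPH fluorescence read 8 min.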
AmpC inh no det – Promiscuous and Specific Inhibitors of AmpC Beta-Lactamase (assay without detergent); AmpC nitrocefin hydrolysis, absorbance 480 nm, no detergent; P00811; AID 585, 2007; Potency, µM (series often up to 28.7 µM), for the others: top-dose activity change, negative = inhibition; 1.8% of 71,000 active; note: % of control where 0% means no effect
Target sequence (P00811 whole entry, looked up): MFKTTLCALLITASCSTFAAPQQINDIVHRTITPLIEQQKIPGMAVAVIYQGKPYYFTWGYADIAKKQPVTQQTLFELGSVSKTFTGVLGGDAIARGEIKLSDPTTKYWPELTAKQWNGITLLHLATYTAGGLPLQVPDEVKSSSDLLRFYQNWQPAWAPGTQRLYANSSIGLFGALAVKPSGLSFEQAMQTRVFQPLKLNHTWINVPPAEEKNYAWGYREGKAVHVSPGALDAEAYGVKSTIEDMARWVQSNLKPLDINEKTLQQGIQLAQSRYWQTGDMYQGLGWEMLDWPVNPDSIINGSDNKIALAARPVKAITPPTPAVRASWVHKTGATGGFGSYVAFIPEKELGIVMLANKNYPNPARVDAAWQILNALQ
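Enzyme, pH 7.0 phosphate. Compound titrations were pre-incubated with AmpC for 15 min at room temperature before nitrocefin (stock 800 uM) addition; product formation was recorded at 480 nm every 20 s for 4 min.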
LT uptake inh – qHTS Assay for Anthrax Lethal Toxin Internalization | Cells, anthrax lethal toxin internalization, FRET ratio (460/530) | Potency, µM (series often up to 40 µM), inactives show top-dose activity change, negative = inhibition, hits mostly inhibitors | 0.67% of 70,000 active; note: % is set by controls: 0 for no effect and ±100 for the full control effect; nearly all actives have a fitted effect of over 50% in size
AmpC det inh – Promiscuous and Specific Inhibitors of AmpC Beta-Lactamase (assay with detergent); AID 584, 2007; 0.09% of 71,000 active; purified AmpC, nitrocefin hydrolysis with detergent; Potency, µM (titrated, usually from 28.7 µM), for inactives: at the highest dose activity change, negative = inhibition; P00811; active = well fitted curve in the direction sought with a large enough effect; inconclusive = small, poorly fitted or top-dose-only effect; note: % is set by controls: 0 for no effect and ±100 for the full control effect
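E. coli AmpC (5.3 nM) in 20 mM phosphate pH 7.0 with 0.01% Triton X-100, preincubated 15 min RT with compound; nitrocefin (2 uL of 800 uM stock) hydrolysis followed by 480 nm absorbance every 20 s over 4 min.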
* marks the source's active call; other numbers are inactive results; ! = not active in a repeat; [ ] = remark or other dose. Unless noted, calls come from the whole dose curve. Potency is the fitted concentration of half-maximal effect.

`N#Cc1cccc(NC(=O)NCCc2c[nH]c3ccccc23)c1` gave SmPrx2 inh >57, AmpC inh no det 4µM*[single pt active], LT uptake inh 13µM* and AmpC det inh 13%.
For N#Cc1ccccc1Cn1c(=O)n(-c2ccc(CC(=O)NCc3ccco3)cc2)c(=O)c2sccc21 the results were SmPrx2 inh >57, AmpC inh no det 4µM*[single pt active], LT uptake inh inconclusive and AmpC det inh 10%.
Screening Nc1nc(Nc2ccccc2)nc2c1ncn2[C@@H]1O[C@@H](CO)[C@H](O)[C@@H]1O returned SmPrx2 inh >57, AmpC inh no det -10%, LT uptake inh -3% and AmpC det inh -1%.
Cc1cc(C)cc(N(CC(=O)N2CCc3ccccc32)S(=O)(=O)c2c(C)noc2C)c1 was read as SmPrx2 inh >57, AmpC inh no det 4µM*[single pt active], LT uptake inh 2µM* and AmpC det inh 11%.
`Cc1ccc(S(=O)(=O)N[C@H]2COC(=O)[C@H](C)COC(=O)[C@H](C)NC(=O)C/C=C\[C@H]2C)cc1` gave LT uptake inh 4%[8 µM].
For O=C1CCc2cc(S(=O)(=O)NC(Cc3ccccc3)C(=O)NC3CCCCC3)ccc2N1 (stereo unspecified) the results were SmPrx2 inh >57, AmpC inh no det 4µM*[single pt active], LT uptake inh 16% and AmpC det inh 11%.
For Cc1nc2ccccc2c2oc(C(=O)NCCN3CCCCC3C)cc12 (stereo unspecified) the results were SmPrx2 inh >57, AmpC inh no det 4%, LT uptake inh 7.9µM* and AmpC det inh 1%.
Screening O=C(Oc1ccccc1)N1CCC2(CCCN(c3ccc(-c4ccccc4)cc3)C2)CC1 returned SmPrx2 inh >57, AmpC inh no det -1%, LT uptake inh inconclusive and AmpC det inh 3%.
Screening COc1ccccc1C(=O)N(Cc1nc(-c2ccc(Cl)cc2)no1)C(C)C returned SmPrx2 inh >57, AmpC inh no det 92%, LT uptake inh 13µM* and AmpC det inh 14%.
For Cn1c(C(=O)N2CCN(c3ccc(F)cc3)CC2)cc2c(=O)n(C)c3ccccc3c21 the results were SmPrx2 inh >57, AmpC inh no det 10%, LT uptake inh -2% and AmpC det inh 10%.
`CN(CC(=O)N1CCc2ccccc2C1)S(=O)(=O)c1ccc2c(c1)c(=O)n(C)c(=O)n2C` gave SmPrx2 inh >57, AmpC inh no det 4µM*[single pt active], LT uptake inh 1% and AmpC det inh 13%.
Screening O=C(CC1Oc2ccccc2NC1=O)NCCCN1CCCC1=O (stereo unspecified) returned SmPrx2 inh >57, AmpC inh no det 4µM*[single pt active], LT uptake inh 2% and AmpC det inh 16%.
For CN1CC[C@@]2(CCCN(C(=O)Oc3ccccc3)C2)C1 the results were SmPrx2 inh >57, AmpC inh no det -2%, LT uptake inh 7% and AmpC det inh -1%.
CCOC(=O)C1CCCN(c2c(N3CCN(C4CCCCC4)CC3)c(=O)c2=O)C1 (stereo unspecified) was read as SmPrx2 inh >57, AmpC inh no det 59%, LT uptake inh -12% and AmpC det inh 9%.
`O=C(Nc1ccc(-c2noc(CCc3ccccc3)n2)cc1)c1cccnc1` gave SmPrx2 inh >57, AmpC inh no det 98%, LT uptake inh 10µM* and AmpC det inh -3%.
Screening CN(C)c1ccc(-c2nc(Nc3ccncc3)c3ccccc3n2)cc1 returned SmPrx2 inh >57, AmpC inh no det 35%, LT uptake inh 13µM* and AmpC det inh 9%.
`Cn1c(NC(=O)c2cccc(Cn3cc(Cl)cn3)c2)nc2ccccc21` gave SmPrx2 inh >57, AmpC inh no det -4%, LT uptake inh 9% and AmpC det inh -2%.
Screening CCOc1ccccc1NC(=O)CCC(=O)Nc1ccc2nc(N3CCN(C)CC3)cc(C)c2c1 returned SmPrx2 inh >57, AmpC inh no det 100%, LT uptake inh 13µM* and AmpC det inh 0%.
Screening O[Si@](CCCN1CCCCC1)(c1ccc(F)cc1)C1CCCCC1 returned SmPrx2 inh >57, AmpC inh no det 36%, LT uptake inh -3% and AmpC det inh 2%.
For Cc1cc(N2CCN(C)CC2)nc2ccc(NC(=O)c3ccc(Br)o3)cc12 the results were SmPrx2 inh >57, AmpC inh no det 89%, LT uptake inh 13µM* and AmpC det inh -4%.
Screening Cn1nc(-c2ccc(Cl)cc2)c2cc(C(=O)NCCN3CCOCC3)sc21 returned SmPrx2 inh >57, AmpC inh no det 146%, LT uptake inh inconclusive and AmpC det inh 14%.
For Cc1cc(Br)ccc1OCC(=O)N(Cc1nc(-c2ccccc2)no1)C(C)C the results were SmPrx2 inh >57, AmpC inh no det 21%, LT uptake inh inconclusive and AmpC det inh 3%.
CCC(Sc1nccn1C)C(=O)Nc1cccc2ccccc12 (stereo unspecified) was read as SmPrx2 inh >57, AmpC inh no det -3%, LT uptake inh -4% and AmpC det inh -6%.
COc1ccc(CCNc2nc(C)nc3c2oc2ccccc23)cc1OC was read as SmPrx2 inh >57, AmpC inh no det 101%, LT uptake inh 10µM* and AmpC det inh -2%.
`Cc1cccc(N2CCN(C(=O)C3CCN(c4nnc(-n5cccc5)s4)CC3)CC2C)c1` (stereo unspecified) gave SmPrx2 inh >57, AmpC inh no det 105%, LT uptake inh 7.9µM* and AmpC det inh 5%.
For O=C(CCCn1c(=O)[nH]c2ccccc2c1=O)N1CCN(c2ccccn2)CC1 the results were SmPrx2 inh >57, AmpC inh no det 3.2µM*[single pt active], LT uptake inh 12% and AmpC det inh 12%.
O=C(NCc1ccc2c(c1)OCO2)c1ccc(NS(=O)(=O)c2ccc3c(c2)OCCO3)cc1 was read as SmPrx2 inh >57, AmpC inh no det 10µM*, LT uptake inh -9% and AmpC det inh -2%.
`CCOC(=O)C1CCCN(c2c(N3CCC(N4CCCCC4)CC3)c(=O)c2=O)C1` (stereo unspecified) gave SmPrx2 inh >57, AmpC inh no det 4µM*[single pt active], LT uptake inh -22% and AmpC det inh 13%.
`Cc1noc(C)c1C(=O)N1CCC2(CCCN(C(=O)NC(C)C)C2)CC1` gave SmPrx2 inh >57, AmpC inh no det 27%, LT uptake inh -5% and AmpC det inh -4%.
For COc1ccc(NC(=O)Cn2nnc(-c3ccccc3NC(=O)c3ccco3)n2)cc1 the results were SmPrx2 inh >57, AmpC inh no det 13µM*, LT uptake inh -1% and AmpC det inh 9%.
Screening CCOC(=O)N1CCC(NC(=O)c2ccc3c(c2)N(C)CCS3)CC1 returned SmPrx2 inh >57, AmpC inh no det 48%, LT uptake inh inconclusive and AmpC det inh 0%.
`O=C(O)/C=C\c1c2ccc(=O)c(O)c-2oc2c(O)c(O)ccc12` gave SmPrx2 inh >57, AmpC inh no det 1.6µM*, LT uptake inh inconclusive and AmpC det inh 2µM*.
